Source: PubChem (National Center for Advancing Translational Sciences (NCATS))
The full list was thinned out, with hits kept by preference.
Pf Dd2 inh: inhibitors of Plasmodium falciparum Dd2 growth. P. falciparum Dd2 growth, SYBR Green, 72 h. Potency, µM (series often up to 28.9 µM), inactives show top-dose activity, negative = inhibition, most hits filed as inhibitors. 4.3% of 120,000 active. AID 1347417; active = well fitted inhibition curve with a large enough effect;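 also: plate controls were DMSO vehicle for no effect and reference drug for full effect; nearly all actives have a fitted effect of over 65% in size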
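Readout: SYBR Green fluorescence, 485 nm excitation, 535 nm emission, after ~16 h lysis at 37C. Before that, Dd2-infected red cells (2.5% hematocrit) grew 72 h with compound, 29 uM top final concentration.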
Numbers without * were called inactive; i = inactive; [ ] = another dose, or the depositor's remark. Potency is read from the fitted curve at half-maximal effect.

SMILES	Pf Dd2 inh
O=C1COc2ccc(-c3ccoc3)nc2CN1Cc1ccc(C(F)(F)F)cc1	12.6µM*
COc1ccc(-n2cc(-c3ccccc3)c3c(SC(C)C(C)=O)ncnc32)cc1 (stereo not drawn)	8.3%
O=C(c1ccc(C(F)(F)F)cc1)N1CCC2(CC1)C(=O)Nc1ccccc12	-3.1%
CNC(=O)c1ccc2c(c1)N(Cc1ccccc1Cl)C(=O)c1ccccc1S2	i
CNC(=O)N1C[C@@H](CN(C)C)[C@H](NS(=O)(=O)c2ccc(F)cc2F)C1	18.0%
CCC(=O)N1CCc2cc(Br)cc(S(=O)(=O)CCC(=O)Nc3ccccc3C)c21	1.7%
Cc1ccc(NC(=O)c2sc3nc(-c4cccs4)ccc3c2N)cc1F	-3.7%
COCC(=O)NC[C@H]1C[C@@H]2CCN1C[C@@H]2c1cc(-c2ccccc2)nc(C)n1	i
COc1cc(NC(=O)O[C@@H]2CC[C@]3(C)C(CC[C@@H](O)[C@H]3CC(=O)N3CCCC3)[C@]2(C)CO)cc(OC)c1 (stereo partly drawn)	-14.4%
CCC(CC)C(=O)NC[C@@H]1C=C(C)[C@H](Cc2nc3ccc(F)cc3[nH]2)C[C@H]1C(C)C	i
CC(=O)N1Cc2ccccc2CC2(CCN(Cc3ccncc3)C2)C1 (stereo not drawn)	-7.8%
O=C(NCc1ccccc1F)c1ccc2c(c1)CN(Cc1ccncc1)CCO2	i
COc1ccccc1CC(=O)NCC1CCN(c2cnn(C)c(=O)c2)C1 (stereo not drawn)	-8.2%
COc1cc(NC(=O)NC(C)c2c(-n3cccc3)sc3c2CCCC3)cc(OC)c1OC (stereo not drawn)	-17.3%
COC(=O)c1cn([C@H]2CO[C@H]3[C@@H]2OC[C@@H]3NCc2ccccc2)nn1	11.6%[44.1 µM]
O=[S+]([O-])(c1cccc(C(F)(F)F)c1)N1CC(Oc2ccc3c(c2)OCO3)C1	15.7%
O=C(c1ccncc1)N1CC2CCC(C1)N2Cc1cccc(-c2ccc(F)cc2F)c1	-8.8%
CN(C)CC(=O)N1Cc2ccccc2CC2(CCCN(CCc3ccccc3)C2)C1 (stereo not drawn)	5.01µM*
C[C@@H](NC(=O)COc1ccccc1)c1c(-c2ccc(Cl)cc2)noc1C(=O)O	-15.8%[44.1 µM]
CC(C)COC(=O)/C(C#N)=C\c1ccc(-c2ccccc2Cl)o1	1.12µM*
CCc1cccc(NS(=O)(=O)c2ccc3c(c2)CC(C)N3C(=O)C2CC2)c1 (stereo not drawn)	-15.6%
CC1=C[C@@H](CNC(=O)C(C)C)[C@H](C(C)C)C[C@H]1Cc1nc2ncccc2[nH]1	-2.6%[44.1 µM]
Cc1nc(-c2ccc(C(F)(F)F)cc2)cc([C@H]2CN3CC[C@H]2C[C@@H]3CNC(=O)C2CC2)n1	i
COCCN(CCOC)c1ncnc2c1c(-c1ccccc1)cn2-c1ccc(C)c(Cl)c1	11.2µM*
COc1ccc(C(=O)N2CCC(N3CC4CC(C3)[C@H]3CCCC(=O)N3C4)CC2)cc1F (stereo partly drawn)	-9.3%
SMILES	Pf Dd2 inh
Cc1cccc(CN2CCOCCNC(=O)[C@H]3CCCC[C@H]32)c1	-14.0%
COc1ccc(-c2noc([C@@H](C)NC(C)=O)c2C(=O)O)cc1	42.5%[44.1 µM]
COc1ccccc1NC(=O)c1c(NC(=O)c2cccs2)sc2c1CCC(C(C)(C)C)C2 (stereo not drawn)	7.5%
Cc1nc(-c2cccs2)cc([C@H]2CN3CC[C@H]2C[C@@H]3CNC(=O)c2ccco2)n1	i
C[C@@H]1CN(C(=O)c2ccc(Cn3cnnn3)cc2)CC[C@@]1(O)C1CCOCC1	-7.4%
Cn1ccnc1CNC(=O)C[C@@H]1C[C@H]2O[C@H](CNC(=O)NC3CCC3)[C@@H](O)[C@H]2O1	35.4%[44.1 µM]
O=[S+]1([O-])NCC2(CCN(CC3CCCC3)C2)Oc2ncccc21 (stereo not drawn)	12.6µM*
Cc1ccc(OC2CN(C(=O)c3ccc(F)cc3)C2)cc1C	-30.2%[44.1 µM]
C[C@]1(CO)C2CC[C@@H](O)[C@@H](CC(=O)N3CCCC3)[C@]2(C)CC[C@H]1OC(=O)Nc1ccccc1 (stereo partly drawn)	8.91µM*
CCOCCOC1CCN(C(=O)c2ccc3cc[nH]c3c2)CC1	27.0%
COc1ccc(Cl)cc1Nc1ncnc2c1c(-c1ccccc1)cn2-c1ccccc1	-4.4%
O=C1NCCCCCN(Cc2cccnc2)[C@H]2CCC[C@@H]12	i
COc1ccc(C)cc1NC(=O)Cn1cccc1-c1nc(-c2ccc3c(c2)OCO3)no1	i
COc1cccc(C(=O)N2CCC3(CC2)NC(=O)N(c2ccccc2)N3)c1	i
COc1cc(C2C(C(=O)Nc3ccc(C)cc3C)=C(C)Nc3nc(SCc4ccccc4)nn32)cc(OC)c1OC (stereo not drawn)	-2.4%
O=C(C1CC1)N1CCCC(c2nn(-c3ccccc3)c(=O)[nH]2)C1 (stereo not drawn)	-17.8%[44.1 µM]
Fc1cccc(CN2CCC(Oc3ccc(-c4noc(C5CC5)n4)cc3)C2)c1 (stereo not drawn)	46.4%[5.79 µM]
Cc1nc(-c2ccccc2Br)cc([C@H]2CN3CC[C@H]2C[C@@H]3CNC(=O)C2CC2)n1	-0.5%
COc1ccc(C2=NN(CC(=O)NCc3ccccc3Cl)C(=O)CC2)cc1	6.4%
COc1ccc(C(=O)NC[C@H]2C[C@@H]3CCN2C[C@@H]3c2cc(-c3ccccc3Br)nc(C)n2)cc1	7.08µM*
OC(CNc1nccc(-c2cccnc2)n1)COc1ccc(Cl)cc1 (stereo not drawn)	14.1µM*
COCCN1CCCCCC(O)c2cc(C(=O)N3CCN(c4ncccn4)CC3)ccc21 (stereo not drawn)	i
Cc1nc(-c2ccccc2Br)cc([C@H]2CN3CC[C@H]2C[C@@H]3CNC(=O)c2ccco2)n1	-6.5%
CC1=C(C(=O)OCc2ccc(C)cc2)C(c2ccccc2C(F)(F)F)CC(=O)N1 (stereo not drawn)	5.62µM*
CC(=O)c1ccc(NC(=O)NC[C@H]2C[C@@H]3CCN2C[C@@H]3c2cc(-c3cccs3)nc(C)n2)cc1	i
SMILES	Pf Dd2 inh
COc1ccc(OC)c(S(=O)(=O)N2Cc3ccccc3CC2C(=O)Nc2ccc(Cl)cc2)c1 (stereo not drawn)	i
CN(Cc1cccn1C)CC1CCCCC1	-12.4%[44.1 µM]
O=C(C[C@@H]1C[C@@H]2C=C[C@H]1C2)NCc1cccnc1-n1cnc2ccccc21	-17.5%
COc1cccc(NC(=O)c2sc3nc(C)c(C(=O)Nc4ccc(C)cc4C)c(-c4cccs4)c3c2N)c1	1.26µM*
O=C(CCc1nc2cccnc2n1Cc1cccs1)Nc1cccc(Cl)c1	11.2µM*
Cc1cc(CNC(=O)c2cccc(F)c2F)c2[nH]c(C)c(C)c2c1	10µM*
C=CCN(C)C[C@H]1CN2CC[C@H]1C[C@@H]2CNS(=O)(=O)c1ccc(C)cc1	11.2µM*
CCN1CCCCC12Cc1ccccc1CN(C(=O)C1CCN(C)CC1)C2 (stereo not drawn)	-16.8%
O=C(c1cn(-c2ccccc2)nn1)N1CCOC(c2ccc(F)cc2)C1 (stereo not drawn)	-11.3%
COc1ccc(Cn2c(CCC(=O)Nc3ccc(C)cc3)nc3cccnc32)cc1	10µM*
CCc1nc(C)ccc1OCC(=O)NCC1COc2cc(OC)ccc2C1 (stereo not drawn)	-2.9%
O=C(NCc1cccc(F)c1)N1CCC(n2cnnc2C2CC2)C1 (stereo not drawn)	9.6%
CCCn1c(CCC(=O)Nc2cccc(CC)c2)nc2cccnc21	-7.5%
COc1cc2c(cc1OCc1ccc(Cl)cc1)N(Cc1ccccc1)CC21CCN(C(C)=O)CC1	i
Cc1ccc(C2Cn3nnc(C(=O)N4CCC(C(=O)Nc5ccc(F)cc5)CC4)c3CO2)cc1 (stereo not drawn)	i
CN(CC1CCN(CCc2cccc(F)c2)CC1)C(=O)[C@@H](N)Cc1cnc[nH]1	-1.2%
